Active and inactive are the calls of the source.
Legend:
Albumin (Bos taurus) = Albumin (Bos taurus) (UniProt P02769); test: bovine serum albumin binders on microarray, profiling panel, artefact control for SMM control protein annotation, biochemical, small-molecule microarray, Alexa647 label, 635/667 nm fluorescence (AID 1118); conditions: BSA-A647 binding, fluorescence 635 nm, higher = more signal;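 also: score merges 667 nm emission intensity and signal-to-noise per printed compound spot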
[1] = small-molecule microarray binders of probe aXIP, primary screen, biochemical, NeuroSMM set, 635/667 nm fluorescence (AID 1119); conditions: higher = more signal, called active from +8 up or from −8 down;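 also: probe is the protein aXip251-270 applied at 1 µg/mL to compound-printed slides; binding of probe to printed compounds measured as 667 nm fluorescence plus signal to noise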
[2] = small-molecule binders of probe aNOTCH3, primary screen, biochemical, small-molecule microarray, 635/667 nm fluorescence (AID 1120); conditions: higher = more signal;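 also: probe is a biotin-tagged antibody raised against NOTCH3 rather than NOTCH3 protein; score merges spot fluorescence near 667 nm with spot signal to noise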
[3] = small-molecule binders of probe aNOTCH2, primary screen, biochemical, small-molecule microarray, 635/667 nm fluorescence (AID 1121); conditions: higher = more signal;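 also: score merges feature fluorescence read at 667 nm with its signal to noise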
[4] = molecular target: Carbonic anhydrase 2 (Homo sapiens) (UniProt P00918); test: CAII small-molecule binders, profiling panel, biochemical, small-molecule microarray, Alexa647-labelled CAII (AID 1122); conditions: CAII-A647 binding fluorescence, higher = more signal
[5] = COS7 lysate on small-molecule microarray, probe aHis, 635 nm (AID 1123); conditions: COS7 cell lysate, fluorescence, higher = more signal;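 also: z-score combines 667nm fluorescence intensity with signal-to-noise per printed compound spot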
[6] = compound binding in COS7 lysate, probe aLAP1, primary screen, cell lysate, small-molecule microarray (AID 1124); conditions: probe aLAP1, fluorescence, higher = more signal;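 also: lysate comes from COS7 cells expressing LAP1 and is applied at 0.3 µg/mL; score merges spot fluorescence near 667 nm with signal-to-noise over triplicate slides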
Sam68 (KHDRBS1) = test: Sam68 small-molecule binders, primary screen, biochemical, small-molecule microarray, 635 nm fluorescence (AID 1125); conditions: small-molecule microarray binding, higher = more signal;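 also: score merges 667 nm channel intensity with signal to noise over triplicate slides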
[7] = system: Chordin-like protein 2 (CHRDL2); test: CHRDL2 small-molecule binders, primary screen, biochemical, small-molecule microarray, 635 nm fluorescence (AID 1126); conditions: small-molecule microarray binding, fluorescence 635 nm; higher = more signal;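 also: printed compound slides probed with Chrdl2 protein at 4 µg/mL for 1 h at 4 C; score merges 667 nm emission intensity with signal to noise over three replicate slides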
[8] = molecular target: Concanavalin-A (Canavalia ensiformis) (UniProt P02866); test: ConA small-molecule binders, primary screen, artefact control for SMM control protein annotation, biochemical, small-molecule microarray, Alexa647 label, 635 nm (AID 1127); conditions: ConA-A647 binding fluorescence, higher = more signal;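 also: z combines 667 nm emission intensity with signal-to-noise across three replicate slides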
[9] = anti-His antibody binders, primary screen, artefact control for SMM control protein annotation, biochemical, small-molecule microarray, 635 nm fluorescence (AID 1128); conditions: anti-His Alexa647 antibody binding, higher = more signal;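 also: score merges feature fluorescence with signal-to-noise for each printed compound spot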
[10] = system: Human papillomavirus type 1a E7 protein (residues 1-88); test: HPV1a E7 small-molecule binders, primary screen, biochemical, small-molecule microarray, residues 1-88, 635 nm (AID 1129); conditions: small-molecule microarray binding, fluorescence 635 nm; higher = more signal
[11] = molecular target: Focal adhesion kinase 1 (Homo sapiens) (UniProt Q05397); test: small-molecule microarray binders of FAK, primary screen, biochemical, 635/667 nm fluorescence, BSA, DTT (AID 1130); conditions: PTK2 binding, 635 nm fluorescence, higher = more signal;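 also: composite of spot emission at 667 nm and signal to noise over triplicate slides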
[12] = system: Fibrinogen (Alexa647-labelled); test: fibrinogen binders on compound microarrays, profiling panel, artefact control for SMM control-protein annotation, biochemical, small-molecule microarray, 635/667 nm fluorescence (AID 1131); conditions: fibrinogen-A647 binding fluorescence, higher = more signal;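 also: z-score merges 667 nm fluorescence with per-spot signal-to-noise over triplicate slides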
[13] = molecular target: Follistatin (Homo sapiens) (UniProt P19883); test: follistatin binders on small-molecule microarrays, primary screen, biochemical, small-molecule microarray, 635/667 nm fluorescence (AID 1132); conditions: FST binding, 635 nm fluorescence, higher = more signal
[14] = molecular target: Fibroblast growth factor 2 (Homo sapiens) (UniProt P09038); test: FGF2 binders on small-molecule microarrays, primary screen, biochemical, small-molecule microarray, 635/667 nm fluorescence (AID 1133); conditions: small-molecule microarray binding, FGF2, fluorescence 635/667; higher = more signal
[15] = mitochondrial membrane potential change in A549 cells, profiling panel, cell-based, JC-1 fluorescence, basal, 24 h, 100 nL (AID 1138); conditions: higher = more signal;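 also: A549 lung adenocarcinoma cells under basal conditions with no added stimulus; test concentration not given here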
Lefty1 = Lefty1 binders on small-molecule microarrays, primary screen, biochemical, small-molecule microarray, 635/667 nm fluorescence (AID 1139); conditions: small-molecule microarray binding, fluorescence 635/667; higher = more signal
[16] = system: wheat germ agglutinin (Triticum aestivum), Alexa647-labelled; test: wheat germ agglutinin binders on compound microarrays, profiling panel, artefact control for SMM control-protein annotation, biochemical, small-molecule microarray, 635/667 nm fluorescence (AID 1140); conditions: WGA-A647 binding, 635 nm fluorescence, higher = more signal;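 also: score merges 667 nm feature emission with signal to noise over triplicate slides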
[17] = molecular target: Luciferin 4-monooxygenase (Photinus pyralis) (UniProt P08659); test: firefly luciferase enzyme inhibitors, primary screen, biochemical, luminescence, purified enzyme, 2006 set (AID 1141); conditions: SteadyGlo luminescence, 30 min, higher = more signal, called active from +8 up or from −8 down;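 also: cell-free assay with purified firefly luciferase at 100 ng per well in PBS; test concentration not given here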
Sequence of Luciferin 4-monooxygenase (Photinus pyralis) (P08659 whole entry, looked up): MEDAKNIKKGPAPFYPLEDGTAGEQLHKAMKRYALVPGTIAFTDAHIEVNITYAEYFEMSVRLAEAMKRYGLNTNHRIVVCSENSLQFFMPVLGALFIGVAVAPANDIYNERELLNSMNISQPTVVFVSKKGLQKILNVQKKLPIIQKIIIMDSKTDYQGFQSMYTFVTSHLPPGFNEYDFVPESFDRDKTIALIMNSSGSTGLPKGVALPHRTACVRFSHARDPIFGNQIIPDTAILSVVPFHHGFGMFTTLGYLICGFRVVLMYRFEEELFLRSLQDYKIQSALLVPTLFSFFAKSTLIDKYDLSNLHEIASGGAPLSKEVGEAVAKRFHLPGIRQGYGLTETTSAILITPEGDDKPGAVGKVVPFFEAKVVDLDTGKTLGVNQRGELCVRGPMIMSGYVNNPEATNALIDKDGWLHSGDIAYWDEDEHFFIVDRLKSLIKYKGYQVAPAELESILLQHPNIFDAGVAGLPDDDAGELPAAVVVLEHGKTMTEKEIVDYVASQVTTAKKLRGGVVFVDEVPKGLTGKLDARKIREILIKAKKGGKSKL

Sequence of Concanavalin-A (Canavalia ensiformis) (P02866 whole entry, looked up): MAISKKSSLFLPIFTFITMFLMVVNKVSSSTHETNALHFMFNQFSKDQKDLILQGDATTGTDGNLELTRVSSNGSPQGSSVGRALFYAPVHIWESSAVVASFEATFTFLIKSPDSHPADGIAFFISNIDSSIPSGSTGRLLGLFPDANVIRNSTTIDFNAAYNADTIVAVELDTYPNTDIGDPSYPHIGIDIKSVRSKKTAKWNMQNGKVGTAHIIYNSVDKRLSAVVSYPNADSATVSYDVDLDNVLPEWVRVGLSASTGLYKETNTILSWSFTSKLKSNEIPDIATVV
Sequence of Follistatin (Homo sapiens) (P19883 whole entry, looked up): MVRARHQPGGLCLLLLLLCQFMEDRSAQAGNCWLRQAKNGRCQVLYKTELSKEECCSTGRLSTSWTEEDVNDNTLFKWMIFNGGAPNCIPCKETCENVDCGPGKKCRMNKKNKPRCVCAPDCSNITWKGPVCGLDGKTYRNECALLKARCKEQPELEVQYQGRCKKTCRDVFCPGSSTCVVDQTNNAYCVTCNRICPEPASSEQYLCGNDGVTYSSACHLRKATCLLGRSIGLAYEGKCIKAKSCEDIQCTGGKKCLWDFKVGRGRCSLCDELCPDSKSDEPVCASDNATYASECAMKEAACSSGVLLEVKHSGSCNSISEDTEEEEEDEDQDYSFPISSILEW
Sequence of Fibroblast growth factor 2 (Homo sapiens) (P09038 whole entry, looked up): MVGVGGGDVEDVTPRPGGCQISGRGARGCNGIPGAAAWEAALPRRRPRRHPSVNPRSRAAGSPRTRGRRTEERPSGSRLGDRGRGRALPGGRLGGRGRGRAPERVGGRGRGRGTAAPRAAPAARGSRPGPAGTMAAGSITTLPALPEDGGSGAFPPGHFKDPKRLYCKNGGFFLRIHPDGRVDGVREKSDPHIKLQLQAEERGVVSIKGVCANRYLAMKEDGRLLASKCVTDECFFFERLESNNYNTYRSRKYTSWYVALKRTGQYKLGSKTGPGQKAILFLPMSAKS
Sequence of Focal adhesion kinase 1 (Homo sapiens) (Q05397 whole entry, looked up): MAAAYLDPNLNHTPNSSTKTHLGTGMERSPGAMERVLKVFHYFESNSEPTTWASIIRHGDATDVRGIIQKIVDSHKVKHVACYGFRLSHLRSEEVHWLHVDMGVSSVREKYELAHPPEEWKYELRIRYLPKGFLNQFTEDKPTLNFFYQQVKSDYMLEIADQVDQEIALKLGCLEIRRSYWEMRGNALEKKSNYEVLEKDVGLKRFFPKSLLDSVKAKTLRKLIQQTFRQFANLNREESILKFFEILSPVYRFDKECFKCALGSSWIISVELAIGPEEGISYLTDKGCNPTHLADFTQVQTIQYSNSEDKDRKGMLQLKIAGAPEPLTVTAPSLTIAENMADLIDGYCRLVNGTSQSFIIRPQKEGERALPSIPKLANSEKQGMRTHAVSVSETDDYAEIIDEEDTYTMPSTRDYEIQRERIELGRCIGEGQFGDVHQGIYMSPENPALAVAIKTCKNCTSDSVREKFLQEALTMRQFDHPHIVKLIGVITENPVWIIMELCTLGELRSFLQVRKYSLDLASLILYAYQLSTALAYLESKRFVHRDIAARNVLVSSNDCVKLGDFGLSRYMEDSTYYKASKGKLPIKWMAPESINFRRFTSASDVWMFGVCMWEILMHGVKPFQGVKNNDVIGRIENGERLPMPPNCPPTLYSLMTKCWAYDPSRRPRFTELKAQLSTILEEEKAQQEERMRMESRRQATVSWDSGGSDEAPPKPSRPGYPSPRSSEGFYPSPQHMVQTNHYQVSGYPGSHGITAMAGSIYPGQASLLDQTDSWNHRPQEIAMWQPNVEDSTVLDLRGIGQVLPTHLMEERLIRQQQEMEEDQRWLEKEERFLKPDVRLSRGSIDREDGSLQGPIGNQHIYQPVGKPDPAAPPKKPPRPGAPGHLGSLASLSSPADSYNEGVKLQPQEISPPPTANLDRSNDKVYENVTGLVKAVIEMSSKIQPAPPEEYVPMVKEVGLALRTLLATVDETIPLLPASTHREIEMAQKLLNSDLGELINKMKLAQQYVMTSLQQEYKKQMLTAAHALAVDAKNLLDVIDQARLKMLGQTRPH
Sequence of Albumin (Bos taurus) (P02769 whole entry, looked up): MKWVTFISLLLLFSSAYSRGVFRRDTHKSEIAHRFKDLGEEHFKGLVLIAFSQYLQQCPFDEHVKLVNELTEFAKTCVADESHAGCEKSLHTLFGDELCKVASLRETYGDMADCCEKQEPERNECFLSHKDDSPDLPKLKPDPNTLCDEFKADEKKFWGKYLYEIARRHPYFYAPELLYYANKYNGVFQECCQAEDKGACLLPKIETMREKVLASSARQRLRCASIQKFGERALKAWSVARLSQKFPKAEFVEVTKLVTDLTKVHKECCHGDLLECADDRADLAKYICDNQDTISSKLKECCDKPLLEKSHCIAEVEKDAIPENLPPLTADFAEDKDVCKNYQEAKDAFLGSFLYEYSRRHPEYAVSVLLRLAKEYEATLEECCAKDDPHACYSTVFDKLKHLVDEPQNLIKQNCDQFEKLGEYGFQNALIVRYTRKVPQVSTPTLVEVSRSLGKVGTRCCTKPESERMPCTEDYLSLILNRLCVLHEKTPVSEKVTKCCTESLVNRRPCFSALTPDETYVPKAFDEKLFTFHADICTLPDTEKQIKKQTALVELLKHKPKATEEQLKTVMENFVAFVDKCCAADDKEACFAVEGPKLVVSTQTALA

| SMILES | composite z-score (Albumin (Bos taurus)) | composite Z-score [1] | composite z-score [2] | composite z-score [3] | composite z-score [4] | composite z-score [5] | composite z-score [6] | composite z-score (Sam68 (KHDRBS1)) | composite z-score [7] | composite z-score [8] | composite z-score [9] | composite z-score [10] | composite z-score [11] | composite z-score [12] | composite z-score [13] | composite z-score [14] | z-score [15] | composite z-score (Lefty1) | composite z-score [16] | z-score [17] |
| --- | --- | --- | --- | --- | --- | --- | --- | --- | --- | --- | --- | --- | --- | --- | --- | --- | --- | --- | --- | --- |
| CC(C)=CCCC(C)=CCON=C1C[C@@H](O)[C@@H](O)[C@@H]2[C@@H]3C(=O)N(C4CCCCC4)C(=O)[C@@H]3CC[C@@H]12 | 0.0108 | 0.244 (inactive) | -0.0048 | -0.13 | 0.276 | -0.112 | 0.0694 | 0.493 | 1.01 | 0.124 | -0.216 | 0.0286 | 0.0165 | -0.229 | 0.831 | 0.417 | -0.64 | 0.791 | -0.0783 | 0.335 (inactive) |
| CCOC(=O)[C@H](CC(C)C)NC(=O)CCC1CC(OC(=O)NCCc2ccc(F)cc2)CC2(CCCC(COC(=O)NCCOc3ccccc3)O2)O1 (stereo not given in full) | 0.671 | 0.0308 (inactive) | 0.0496 | -0.0971 | 0.193 | 1.31 | -0.0164 | 1.23 | 0.324 | 0.931 | 0.744 | 0.698 | 0.231 | 0.985 | 0.826 | 0.692 | 0.0542 | 1.35 | 0.394 | 0.96 (inactive) |
| COC(=O)CC=C[C@@H](C)[C@@H](C=NOC[C@H]1O[C@H](c2ccccc2)C=C[C@@H]1Oc1ccc(OC)cc1)NS(=O)(=O)c1ccc(C)cc1 | -0.453 | -0.769 (inactive) | -0.196 | -0.138 | -0.648 | -0.588 | -0.689 | -1.18 | 0.156 | -2.02 | -1.16 | -1.1 | -0.217 | -0.85 | -1.04 | -0.528 | -0.173 | -1.11 | -0.542 | 0.847 (inactive) |
| COC(=O)C=CCCc1coc(C=CCNC(=O)OC)n1 | 0.266 | 0.103 (inactive) | 0.482 | 0.16 | 0.492 | 0.32 | 0.146 | 0.654 | 1.34 | -0.0726 | 0.803 | -0.259 | 0.256 | 0.247 | 1.15 | 1.04 | -1.15 | 1.37 | 0.0559 | 0.122 (inactive) |
| O=C1[C@H]2[C@H]3[C@H](O)[C@H](O)CC(=NOC[C@@H](O)COCc4ccco4)[C@@H]3CC[C@H]2C(=O)N1C[C@@H]1CCCO1 | 0.63 | 0.381 (inactive) | -0.0345 | -0.0986 | -0.267 | 0.155 | 0.174 | 0.902 | 1.53 | -0.281 | 0.142 | -0.12 | -0.288 | -0.652 | 0.907 | 1.34 | -0.00687 | 1.17 | -0.559 | 0.31 (inactive) |
| CCOC(=O)[C@H](CC(C)C)NC(=O)CCC1CC(OC(=O)NCCc2ccc(F)cc2)CC2(CCCC(COC(=O)NCC3CCCCC3)O2)O1 (stereo not given in full) | 0.424 | 0.2 (inactive) | 0.119 | -0.203 | 0.255 | 2.11 | 0.0165 | 0.986 | 0.618 | 1.07 | 0.183 | 0.579 | -0.124 | 0.623 | 0.51 | 0.631 | -0.506 | 0.803 | 0.676 | 0.997 (inactive) |
| CO[C@H]1COC(=O)[C@@H](C)COC(=O)[C@H](C)NC(=O)CC=C[C@H]1C | -0.859 | 0.111 (inactive) | -0.038 | -0.0907 | -0.328 | -0.866 | -0.225 | 0.486 | 1.27 | -0.99 | -0.79 | -0.764 | -0.113 | -0.47 | 1.31 | 0.871 | 0.853 | 1.58 | -0.379 | -0.185 (inactive) |
| C[C@H]1CC[C@H]2C(=O)O[C@H](COc3ccc(C(C)(C)C)cc3)CN2[C@@H]1c1ccc(Br)cc1 | 0.513 | 1.48 (inactive) | -0.0435 | -0.123 | -0.232 | 0.263 | 0.253 | 0.421 | -0.0816 | 1.09 | 2.63 | 0.243 | 0.189 | 0.503 | 0.0469 | -0.101 | 0.972 | 0.395 | 0.034 | -1.73 (inactive) |
| Cn1c(=O)n2n(c1=O)[C@H]1[C@H](O)[C@@H]3O[C@@H]3C(=NOCc3ccccc3)[C@H]1CC2 | 0.0494 | -0.054 (inactive) | -0.112 | -0.14 | 0.487 | 0.444 | -0.0493 | 0.557 | -0.37 | -0.136 | 0.192 | -0.624 | 0.13 | -0.867 | -0.104 | -0.478 | 0.874 | 0.3 | 0.349 | -0.101 (inactive) |
| COC(=O)[C@@H]1CC[C@H](C)[C@@H](c2ccc(C)cc2)N1C(=O)c1ccc(C=NO[C@H](C)c2cn([C@@H]3COC[C@H]3O)nn2)cc1 | 0.56 | -0.359 (inactive) | -0.125 | -0.117 | 0.311 | 0.81 | -0.0293 | 1.21 | 0.389 | 0.581 | -0.684 | 1.13 | 0.155 | 0.677 | 0.353 | 0.502 | -0.662 | 0.551 | 0.145 | 0.411 (inactive) |
| COC(=O)[C@H](C)NC(=O)CCC1CC(OC(=O)NCCc2ccc(F)cc2)CC2(CCCC(COC(=O)NCCC(C)C)O2)O1 (stereo not given in full) | 0.828 | 0.443 (inactive) | -0.0262 | 0.128 | 0.325 | 0.834 | -0.234 | 0.36 | 0.0905 | 0.0934 | 0.959 | 0.168 | 0.0069 | 0.939 | 0.577 | 0.761 | 2.09 | 0.899 | 0.323 | -0.447 (inactive) |
